From PubChem BioAssay AID1159580 (chemical genetic matrix, 2015)
Where “and” joins values, the source holds several entries; their conditions need not be identical. Equal entries are not always repeated. Among all 5,500 compounds or so, about 2,000 (36%) were called active. Roughly 18% stayed inconclusive and do not appear here. Cut-off read from the data, not from the text of the source: active = normalized growth mostly below about 0.91 (no sharp cut-off); inconclusive = no clear call, values can overlap the other calls; inactive = mostly above about 0.92. The list shows a part of the results.

Experiment: chemical genetic growth profiling, strain panel (AID 1159580);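 note: tested at 20 µM; growth read once vehicle control cultures reached saturation at 30 °C; 1 = growth at the plate median or of vehicle wells; lower values mean less growth of the strain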
Conditions: S. cerevisiae deletion strains, growth OD

Measured: normalized growth

N#C/C(=C\c1cccc(O)c1)C(=O)O
inactive: locus YAL013W, strain DEP1, hits give low values 0.996 | locus YAL021C, strain ccr4, hits give low values 0.978 | locus YAL026C, strain drs2, hits give low values 0.985 | locus YAL030W, strain snc1, hits give low values 0.977 | locus YBL061C, strain skt5, hits give low values 0.976 | locus YBR009C, strain hhf1, hits give low values 1.03 | locus YBR021W, strain FUR4, hits give low values 1.02 | locus YBR023C, strain chs3, hits give low values 0.979 | locus YBR171W, strain sec66, hits give low values 0.995 | locus YBR229C, strain ROT2, hits give low values 0.961 | locus YBR231C, strain swc5, hits give low values 1.01 | locus YBR279W, strain paf1, hits give low values 0.987 | locus YCL016C, strain dcc1, hits give low values 0.966 | locus YCL029C, strain bik1, hits give low values 0.997 | locus YCL061C, strain MRC1, hits give low values 0.985 | locus YCL069W, strain vba3, hits give low values 1 | locus YCR088W, strain abp1, hits give low values 0.989 | locus YDL005C, strain med2, hits give low values 0.999 | locus YDL035C, strain GPR1, hits give low values 0.994 | locus YDL040C, strain nat1, hits give low values 0.99 | locus YDL074C, strain BRE1, hits give low values 0.981 | locus YDL101C, strain DUN1, hits give low values 0.974 | locus YDL134C, strain PPH21, hits give low values 0.992 | locus YDL185W, strain tfp1, hits give low values 0.98 | locus YDL192W, strain arf1, hits give low values 0.994 | locus YDR001C, strain nth1, hits give low values 0.988 | locus YDR069C, strain doa4, hits give low values 0.985 | locus YDR101C, strain arx1, hits give low values 1.01 | locus YDR137W, strain rgp1, hits give low values 0.977 | locus YDR150W, strain NUM1, hits give low values 0.974 | locus YDR159W, strain sac3, hits give low values 0.987 | locus YDR162C, strain NBP2, hits give low values 0.921 | locus YDR195W, strain ref2 1 | locus YDR297W, strain sur2, hits give low values 0.984 | locus YDR318W, strain mcm21, hits give low values 1.03 | locus YDR334W, strain swr1, hits give low values 0.981 | locus YDR335W, strain msn5, hits give low values 0.982 | locus YDR388W, hits give low values 0.999 | locus YDR392W, strain spt3, hits give low values 0.933 | locus YDR502C, strain sam2, hits give low values 0.997 | locus YEL003W, strain gim4, hits give low values 0.997 | locus YEL037C, strain rad23, hits give low values 0.997 | locus YEL061C, strain CIN8 (second series), hits give low values 0.989 | locus YEL061C, strain CIN8, hits give low values 0.985 | locus YER015W, strain faa2, hits give low values 0.975 | locus YER016W, strain bim1, hits give low values 0.949 | locus YER110C, hits give low values 0.942 | locus YER111C, strain swi4, hits give low values 0.971 | locus YER155C, strain BEM2 (second series), hits give low values 1.04 | locus YER155C, strain BEM2, hits give low values 0.986 | locus YER167W, strain BCK2, hits give low values 1.05 | locus YFR010W, strain ubp6, hits give low values 1.01 | locus YGL078C, strain dbp3, hits give low values 0.976 | locus YGL086W, strain mad1, hits give low values 1.03 | locus YGL167C, strain pmr1, hits give low values 0.99 | locus YGL173C, strain kem1, hits give low values 1.01 | locus YGL227W, strain vid30, hits give low values 0.985 | locus YGL240W, strain doc1, hits give low values 0.986 | locus YGL248W, strain PDE1, hits give low values 0.984 | locus YGL253W, strain hxk2, hits give low values 0.975 | locus YGR078C, strain PAC10, hits give low values 0.996 | locus YGR135W, strain pre9, hits give low values 0.993 | locus YGR229C, strain SMI1, hits give low values 1.02 | locus YGR252W, strain gcn5, hits give low values 1.07 | locus YHR013C, strain ard1, hits give low values 0.962 | locus YHR027C, strain rpn1, hits give low values 0.984 | locus YHR030C, strain SLT2, hits give low values 0.999 and 0.994 | locus YHR079C, strain IRE1 (second series), hits give low values 1 | locus YHR079C, strain IRE1, hits give low values 0.969 | locus YHR094C, strain hxt1, hits give low values 0.993 | locus YHR129C, strain ARP1, hits give low values 1 | locus YHR142W, strain chs7, hits give low values 0.971 | locus YHR200W, strain rpn10, hits give low values 1 | locus YIL066C, strain RNR3, hits give low values 0.989 | locus YIL073C, strain SPO22, hits give low values 1.1 | locus YIL125W, strain kgd1, hits give low values 0.989 | locus YIR030C, strain dcg1, hits give low values 0.991 | locus YJL092W, strain hpr5, hits give low values 0.987 | locus YJL095W, strain BCK1 (second series), hits give low values 0.984 | locus YJL095W, strain BCK1, hits give low values 1.01 and 0.978 | locus YJL115W, strain asf1, hits give low values 0.97 | locus YJL129C, strain trk1, hits give low values 0.925 | locus YJL134W, strain LCB3, hits give low values 0.987 | locus YJL154C, strain vps35, hits give low values 0.985 | locus YJL164C, strain tpk1, hits give low values 0.987 | locus YJL166W, strain qcr8, hits give low values 1 | locus YJL168C, strain set2, hits give low values 0.995 | locus YJL187C, strain SWE1 (second series), hits give low values 0.966 | locus YJL187C, strain SWE1, hits give low values 0.997 | locus YJR043C, strain POL32, hits give low values 1.04 | locus YJR066W, strain TOR1, hits give low values 0.98
